# According to PubChem BioAssay (NCATS):
# Values without a mark were called inactive. Calls come from the whole dose curve; as a rule, active = well fitted curve in the direction sought with a large enough effect; inconclusive = small, poorly fitted or top-dose-only effect, or another doubt; inactive = no such curve, though single readings can be large; an effect the other way counts as inactive or inconclusive. Records with an inconclusive call do not appear.
# Assay: MultiTox-Fluor Cytotoxicity Assay - LYMP1-002 - Dead Cells (AID 960);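 note: 0% = DMSO and 100% = tetraoctylammonium bromide; nearly all actives have a fitted effect of over 60% in size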
# Conditions: LYMP1-002 lymphoblastoid cells, dead-cell protease fluorescence; series mostly up to 46.1 µM; cytotoxicity (dead cells): at the top concentration
# Procedure, shortened: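 Cells were plated, rested 5 hr, then treated with compound dilution series for 16 hr at 37 C. After adding substrate reagent and 60 min at room temperature, dead-cell protease fluorescence gave concentration-response curves fitted by the Hill equation.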
row,Compound,cytotoxicity (dead cells) [%]
1,C=CC(=O)NCNC(=O)C=C,8.64
2,O=C(O)COc1ccccc1,-10.1
3,OCCCBr,6.59
4,CCCCCCCCc1ccc(O)cc1,18.6

# Assay: MultiTox-Fluor Cytotoxicity Assay - LYMP1-003 - Dead Cells (AID 961);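 note: 0% = DMSO and 100% = tetraoctylammonium bromide; nearly all actives have a fitted effect of over 70% in size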
# Conditions: LYMP1-003 lymphoblastoid cells, dead-cell protease fluorescence; series mostly up to 92.2 µM; cytotoxicity (dead cells): at the top concentration
# Procedure, shortened: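 LYMP1-003 human lymphoblastoid cells (2500/well) exposed to compound 16 h at 37 C in complete medium; dead-cell protease read with bis-AAF-R110 fluorescence (Ex/Em 485/520) after 60 min at room temperature. Normalized to DMSO and 15 uM tetraoctylammonium bromide; AC50 from Hill fit.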
row,Compound,cytotoxicity (dead cells) [%]
1,C=CC(=O)NCNC(=O)C=C,-6.37
2,O=C(O)COc1ccccc1,2.83
3,OCCCBr,-6.68
4,CCCCCCCCc1ccc(O)cc1,11.6

# Assay: MultiTox-Fluor Cytotoxicity Assay - LYMP1-003 - Live Cells (AID 962);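 note: 0% = DMSO only and full loss = 92 µM tetraoctylammonium bromide; cytotoxic hits lower the live-cell protease signal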
# Conditions: LYMP1-003 lymphoblastoid cells, MultiTox-Fluor live-cell protease fluorescence; series mostly up to 92.2 µM; activity change, negative = fewer live cells: at the top concentration
# Procedure, shortened: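 Acute cytotoxicity is scored as a drop in live-cell protease activity in human lymphoblastoid LYMP1-003 cells after 16 hr compound exposure at 37 C. AC50 values come from Hill-equation modelling of concentration-response data.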
row,Compound,"activity change, negative = fewer live cells [%]"
1,C=CC(=O)NCNC(=O)C=C,-5.77
2,O=C(O)COc1ccccc1,-1.83
3,OCCCBr,-7
4,CCCCCCCCc1ccc(O)cc1,-3.57

# Assay: Cell Viability - LYMP1-003 - Assay at 24 hr (AID 963);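 note: plate controls were DMSO only for no effect and tetraoctylammonium bromide positive control for full effect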
# Conditions: LYMP1-003 lymphoblastoid cell viability; series mostly up to 92.2 µM; viability change, negative = cytotoxic: at the top concentration
# Procedure, shortened: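 Cytotoxicity is scored as a concentration-dependent fall in ATP-linked luciferase signal in human lymphoblastoid LYMP1-003 cells treated 24 hr at 37 C in complete culture medium.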
row,Compound,"viability change, negative = cytotoxic [%]"
1,C=CC(=O)NCNC(=O)C=C,0.61
2,O=C(O)COc1ccccc1,-1.8
3,OCCCBr,-1.17
4,CCCCCCCCc1ccc(O)cc1,-5.16

# Assay: Cell Viability - LYMP1-003 - Assay at 40 hr (AID 964); note: % is set by controls: 0 for no effect and ±100 for the full control effect; nearly all actives have a fitted effect of over 60% in size
# Conditions: LYMP1-003 lymphoblastoid viability; series mostly up to 92.2 µM; activity change, negative = cytotoxic: at the top concentration
# Procedure, shortened: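 Luminescent ATP signal (CellTiter-Glo) served as the viability read-out after 40 hr compound treatment of human lymphoblastoid LYMP1-003 cells at 37 C. Decreases in ATP were fitted with the Hill equation to give AC50.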
row,Compound,"activity change, negative = cytotoxic [%]"
1,C=CC(=O)NCNC(=O)C=C,-9.2
2,O=C(O)COc1ccccc1,0.651
3,OCCCBr,-6.24
